Assay results reported in ChEMBL document CHEMBL3988442, “University of Dundee, Small-Polar-MMV Screening Library” (2021).

How the values were obtained:
[1] = target: T1, Aspartate--tRNA(Asp/Asn) ligase (Mycobacterium tuberculosis (strain ATCC 25618 / H37Rv)) (UniProt P9WFW3); test: Assay for Asp RNA synthetase-1 from Mycobacterium tuberculosis; type: functional; parameters: scale not given: direction of the effect not stated beside the values; conditions: 30 µM; further: in the data most compounds retested in dose-response had high values
T1 sequence (whole entry): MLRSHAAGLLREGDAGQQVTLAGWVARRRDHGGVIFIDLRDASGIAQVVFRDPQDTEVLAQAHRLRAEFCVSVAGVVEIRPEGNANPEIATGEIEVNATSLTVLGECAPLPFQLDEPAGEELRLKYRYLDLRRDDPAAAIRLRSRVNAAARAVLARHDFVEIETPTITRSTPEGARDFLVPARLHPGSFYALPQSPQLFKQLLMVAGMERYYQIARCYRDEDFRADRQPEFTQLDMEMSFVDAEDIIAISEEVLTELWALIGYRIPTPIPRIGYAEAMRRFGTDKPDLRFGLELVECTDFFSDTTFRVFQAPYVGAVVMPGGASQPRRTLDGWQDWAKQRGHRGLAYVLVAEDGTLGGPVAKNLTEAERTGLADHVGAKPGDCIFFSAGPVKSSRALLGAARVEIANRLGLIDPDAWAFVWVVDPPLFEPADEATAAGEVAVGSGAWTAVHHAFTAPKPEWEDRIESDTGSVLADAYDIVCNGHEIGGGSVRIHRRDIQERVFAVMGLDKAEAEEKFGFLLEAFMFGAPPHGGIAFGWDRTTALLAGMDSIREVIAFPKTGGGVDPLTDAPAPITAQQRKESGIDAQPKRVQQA

[2] = target: Shiga toxin 2 (Escherichia coli O157:H7) (UniProt P09385+P09386); test: E. coli 0.157:H7 Shiga Toxin SOP - stx2 screening assay; type: functional; parameters: scale not given: direction of the effect not stated beside the values; conditions: 30 µM

Row | SMILES | Percent Effect [1] [%] | Percent Effect [2] [%]
1 | COc1cc(S(=O)(=O)N2CCc3ccc(F)cc32)cc(C(=O)O)c1OC | 1.4 | 2.68
2 | COc1cc2ncn(CC(=O)NCCCN(C)C)c(=O)c2cc1OC | -2.9 | -29.9
3 | O=C(c1ccco1)N1CCC2(CC1)C(=O)NCCN2CC1CC1 | 10.6 | -10.1
4 | O=C(NCc1nn(-c2ccccc2)c2c1CCC2)N1CCSCC1 | -2.32 | 34
5 | COc1ccc(C)cc1CN1CCCC1Cn1nc(C)nc1C (stereo not drawn) | -7.82 | -25.1
6 | CC(C(=O)N1CCN(c2ccccc2Cl)CC1)n1cncn1 (stereo not drawn) | -1.38 | -19.8
7 | Cc1ccc(-c2nc(CCNC(=O)NC3CCN(C)CC3)co2)cc1 | -3.19 | 3.52
8 | CCC1=N[C@@]2(CC[C@@H]3CN(Cc4ccccc4F)C[C@@H]32)C(=O)N1CC | 3.79 | -13.9
9 | Cc1nn(C)c(C)c1C1CCCN1C(=O)c1cc[nH]n1 (stereo not drawn) | -5.05 | 11.4
10 | CC(C)CC(CNC(=O)NCc1cc[nH]n1)N1CCOCC1 (stereo not drawn) | -6.68 | -30.7
11 | CCc1cc(N[C@H]2CC[C@H](O)CC2)n2nc(C)c(C)c2n1 | 1.45 | -12.4
12 | CN(C(=O)NCCCN1CCCC1)C1CCN(c2ccccc2)C1=O (stereo not drawn) | -0.189 | 24.2
13 | COc1cccc(OCC(=O)NS(=O)(=O)c2ccc(C)s2)c1 | 1.83 | -6.18
14 | CCc1noc(C(C)N2CCC(N3CCCC3)CC2)n1 (stereo not drawn) | -8.83 | -5.16
15 | O=C(CO)N1CCC(c2cncc(-c3cccc(Cl)c3)n2)CC1 | 4.78 | -9.28
16 | CCN(CC)CCNc1ncc(-c2cc(C)no2)c(-c2ccoc2C)n1 | 2.28 | 7.04
17 | CN(C)C[C@H]1OC[C@@H]2CCN(C(=O)c3cccn3C)C[C@@H]21 | 0.607 | -9.5
18 | CC(=O)Nc1nc(C(=O)N2CCCC2Cn2cc(C)cn2)cs1 (stereo not drawn) | -1.84 | 20.3
19 | COC(=O)CNC(=O)CSCc1nc(O)c2cc(C(C)C)sc2n1 | -0.639 | -7.38
